Drawing on PubChem BioAssay, this text covers composite z-score and z-score for 16 compounds.

Activity calls are given as the source filed them.

Test [1] can be described thus: binders of probe aFSTL3 on microarray, primary screen, stem cell growth factor project, biochemical, small-molecule microarray, fluorescence 635/667 (AID 1064).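 Also: measures binding of the biotinylated anti-FSTL3 antibody to printed compounds.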 Conditions: higher = more signal.
The nature of test [2]: binders from COS7 lysate, DM2A8 probe, primary screen, torsin A project, cell lysate, small-molecule microarray, fluorescence 635/667 (AID 1065). As to conditions: higher = more signal, COS7 lysate expressing mutant human TOR1A.
Test [3] is described as follows: binders of probe aFGF2 on microarray, primary screen, stem cell growth factor project, biochemical, small-molecule microarray, fluorescence 635/667 (AID 1067).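 Also: measures binding of biotinylated aFGF2 protein to printed compounds on slides; z-score merges feature fluorescence and signal-to-noise across triplicate slides.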 Conditions: higher = more signal.
The nature of test [4]: binders of probe aFGF10 on microarray, primary screen, stem cell growth factor project, biochemical, small-molecule microarray, fluorescence 635/667 (AID 1071).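 Also: score merges 667 nm spot intensity and signal to noise from triplicate slides.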 Conditions: higher = more signal.
For test [5], the target named is Neurogenic locus notch homolog protein 2 (Homo sapiens) (UniProt Q04721). The experiment in a line: Notch2 binders on small-molecule microarrays, primary screen, biochemical, small-molecule microarray, 635 nm fluorescence, stem cell growth factors (AID 1073). As to conditions: Notch2 binding, higher = more signal.
Sequence of Neurogenic locus notch homolog protein 2 (Homo sapiens) (Q04721 whole entry, looked up, canonical isoform): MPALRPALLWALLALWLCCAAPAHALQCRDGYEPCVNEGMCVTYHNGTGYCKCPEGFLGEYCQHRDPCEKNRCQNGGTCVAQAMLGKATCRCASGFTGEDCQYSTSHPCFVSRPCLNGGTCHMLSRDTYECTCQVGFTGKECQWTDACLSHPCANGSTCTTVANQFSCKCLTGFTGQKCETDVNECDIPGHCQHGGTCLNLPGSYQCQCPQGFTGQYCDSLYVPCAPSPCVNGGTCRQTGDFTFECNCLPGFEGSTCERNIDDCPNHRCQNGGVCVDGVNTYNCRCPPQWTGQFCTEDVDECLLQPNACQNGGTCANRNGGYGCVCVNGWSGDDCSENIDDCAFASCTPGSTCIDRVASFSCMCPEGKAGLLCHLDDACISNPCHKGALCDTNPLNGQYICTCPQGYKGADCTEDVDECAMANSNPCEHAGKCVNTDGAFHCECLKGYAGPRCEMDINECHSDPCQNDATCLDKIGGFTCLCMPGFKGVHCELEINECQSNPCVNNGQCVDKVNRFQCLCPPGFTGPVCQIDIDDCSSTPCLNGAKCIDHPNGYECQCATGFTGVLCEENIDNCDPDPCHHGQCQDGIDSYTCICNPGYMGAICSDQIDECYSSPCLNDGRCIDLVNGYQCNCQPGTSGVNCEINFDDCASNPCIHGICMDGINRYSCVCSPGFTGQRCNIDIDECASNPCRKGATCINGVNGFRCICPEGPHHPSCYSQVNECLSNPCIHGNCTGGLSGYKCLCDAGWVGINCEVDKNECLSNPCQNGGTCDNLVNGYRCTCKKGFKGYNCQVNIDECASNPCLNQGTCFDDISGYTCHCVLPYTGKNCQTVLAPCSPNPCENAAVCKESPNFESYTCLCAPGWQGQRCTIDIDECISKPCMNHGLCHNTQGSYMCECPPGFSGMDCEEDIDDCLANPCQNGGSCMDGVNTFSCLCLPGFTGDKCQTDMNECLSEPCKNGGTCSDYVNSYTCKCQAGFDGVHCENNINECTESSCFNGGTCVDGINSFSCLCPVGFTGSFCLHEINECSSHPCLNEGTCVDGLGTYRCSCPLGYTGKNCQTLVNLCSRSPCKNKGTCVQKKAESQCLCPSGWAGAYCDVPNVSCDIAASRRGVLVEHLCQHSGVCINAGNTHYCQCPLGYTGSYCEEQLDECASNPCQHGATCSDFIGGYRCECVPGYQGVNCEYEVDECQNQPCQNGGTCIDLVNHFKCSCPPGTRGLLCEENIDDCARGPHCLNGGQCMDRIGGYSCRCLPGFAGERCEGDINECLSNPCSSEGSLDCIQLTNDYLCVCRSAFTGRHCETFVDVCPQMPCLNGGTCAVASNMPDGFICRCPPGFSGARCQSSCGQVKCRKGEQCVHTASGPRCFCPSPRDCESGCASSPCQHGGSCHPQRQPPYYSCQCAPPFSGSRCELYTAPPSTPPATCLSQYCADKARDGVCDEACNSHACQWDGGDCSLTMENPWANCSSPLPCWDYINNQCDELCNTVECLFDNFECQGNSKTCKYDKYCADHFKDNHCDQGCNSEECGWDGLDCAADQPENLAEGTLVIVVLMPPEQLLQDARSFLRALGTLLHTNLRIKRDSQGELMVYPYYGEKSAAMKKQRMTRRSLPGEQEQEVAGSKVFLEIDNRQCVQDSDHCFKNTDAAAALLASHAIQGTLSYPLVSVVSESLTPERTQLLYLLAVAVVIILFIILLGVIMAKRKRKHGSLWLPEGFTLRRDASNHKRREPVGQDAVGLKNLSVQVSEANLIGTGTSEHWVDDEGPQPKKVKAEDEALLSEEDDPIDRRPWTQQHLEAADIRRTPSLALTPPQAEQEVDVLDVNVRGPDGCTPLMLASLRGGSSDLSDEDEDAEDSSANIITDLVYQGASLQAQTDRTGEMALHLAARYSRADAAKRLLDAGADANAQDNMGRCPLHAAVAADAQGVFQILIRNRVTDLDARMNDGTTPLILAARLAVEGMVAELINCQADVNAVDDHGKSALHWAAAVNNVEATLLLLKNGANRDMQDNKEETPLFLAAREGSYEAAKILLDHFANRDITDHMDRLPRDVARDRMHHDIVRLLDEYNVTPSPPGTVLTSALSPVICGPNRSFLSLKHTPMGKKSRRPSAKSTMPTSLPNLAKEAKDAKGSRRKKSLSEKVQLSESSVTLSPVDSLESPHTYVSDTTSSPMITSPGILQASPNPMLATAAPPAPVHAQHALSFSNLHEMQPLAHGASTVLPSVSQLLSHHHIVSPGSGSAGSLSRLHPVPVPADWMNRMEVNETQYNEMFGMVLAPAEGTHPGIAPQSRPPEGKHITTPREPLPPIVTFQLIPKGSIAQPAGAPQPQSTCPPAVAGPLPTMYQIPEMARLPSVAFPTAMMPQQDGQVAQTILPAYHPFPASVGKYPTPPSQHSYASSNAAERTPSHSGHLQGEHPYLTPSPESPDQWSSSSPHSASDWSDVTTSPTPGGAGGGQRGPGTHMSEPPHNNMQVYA
Test [6] concerns the target Pro-neuregulin-1, membrane-bound isoform (Homo sapiens) (UniProt Q02297). Put plainly: NRG1 binders on small-molecule microarrays, primary screen, psychiatric disease protein project, biochemical, small-molecule microarray, fluorescence 635/667 (AID 1075).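 Also: score combines 667 nm spot fluorescence with signal to noise.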 As to conditions: NRG1 binding, 635 nm fluorescence, higher = more signal.
Test [7] concerns Neuregulin-1 EGF-like domain. Put plainly: binders of neuregulin-1 EGF-like domain, primary screen, biochemical, small-molecule microarray, 635 nm fluorescence (AID 1081).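 Also: binding of the protein to compounds printed on small-molecule microarray slides.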 As to conditions: small-molecule microarray binding, higher = more signal.
A short description of test [8]: FRG1 promoter luciferase signal modulators, primary screen, FRG1 inhibition for FSHD, cell-based, C2C12 myotubes, firefly/Renilla luciferase, luminescence (AID 1084). As to conditions: higher = more signal, called active from +8 up or from −8 down.
The nature of test [9]: binders of probe aFST on microarray, primary screen, stem cell growth factor project, biochemical, small-molecule microarray, fluorescence 635/667 (AID 1086).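 Also: score merges 667 nm fluorescence with signal-to-noise of each printed compound spot.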 Conditions: higher = more signal.
Test [10] in a line: binders of probe aHhip on microarray, primary screen, stem cell growth factor project, biochemical, small-molecule microarray, fluorescence 635/667 (AID 1087).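 Also: score merges spot fluorescence at 667nm with spot signal to noise ratio.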 Conditions: higher = more signal.

Sequence of Pro-neuregulin-1, membrane-bound isoform (Homo sapiens) (Q02297 whole entry, looked up, the tested form may be a part, canonical isoform): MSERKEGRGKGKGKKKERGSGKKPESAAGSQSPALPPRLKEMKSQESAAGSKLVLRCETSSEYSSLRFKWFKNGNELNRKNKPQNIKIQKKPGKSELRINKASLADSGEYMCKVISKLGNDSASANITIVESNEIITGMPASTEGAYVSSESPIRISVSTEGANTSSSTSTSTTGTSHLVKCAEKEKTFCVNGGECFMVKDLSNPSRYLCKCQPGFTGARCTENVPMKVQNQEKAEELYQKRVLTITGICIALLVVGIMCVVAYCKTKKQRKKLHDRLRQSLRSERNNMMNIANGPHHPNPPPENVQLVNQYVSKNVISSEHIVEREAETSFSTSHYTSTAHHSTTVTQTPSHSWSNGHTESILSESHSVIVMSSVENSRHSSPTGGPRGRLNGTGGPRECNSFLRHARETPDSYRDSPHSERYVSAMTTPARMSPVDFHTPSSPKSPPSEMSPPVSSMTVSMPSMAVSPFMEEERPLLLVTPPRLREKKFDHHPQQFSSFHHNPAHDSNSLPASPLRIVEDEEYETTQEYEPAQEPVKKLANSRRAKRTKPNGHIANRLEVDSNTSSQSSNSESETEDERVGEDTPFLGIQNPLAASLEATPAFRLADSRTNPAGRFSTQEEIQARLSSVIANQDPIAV

With `O=C1NC(=O)C2C1C=CC(C(O)C=Cc1ccc([N+](=O)[O-])cc1)N2Nc1ccc(Cl)cc1Cl` (stereo not given), the composite z-score worked out at 1.03 in test [1]; 0.723 in test [2]; 0.136 in [3]; 0.797 in [4]; 1.69 in test [5]; 1.87 in [6]. The composite z-score in test [7] turned out to be 1.12; in test [9], 0.939; in test [10], 0.206. The z-score in [8] is 0.0592 (inactive).
Consider `CCCNC(=O)[C@@]1(Sc2ccc(C)cc2)CC(=O)N(Cc2ccccc2C(F)(F)F)[C@@H]1c1ccc(CO)cc1I`, for which the composite z-score in test [1] is -0.0981; in test [2], 2.46; in test [3], -0.0583; in [4], -0.0686; in [5] it was 0.267; in test [6] it was 1.22. In addition, the composite z-score was 1.07 in test [7], 0.574 in [9] and -0.0346 in [10]. In addition, the z-score in test [8] is -0.267 (inactive).
Take `CO[C@H]1O[C@H](CO)[C@@H](OC(=O)Nc2ccc(Oc3ccccc3)cc2)[C@H](OC(=O)Nc2ccc3c(c2)OCO3)[C@@H]1OC(=O)Nc1ccc2c(c1)OCO2`: the composite z-score was 0.154 in test [1]; 0.333 in [2]; -0.0493 in test [3]; 1.22 in test [4]; 1.55 in [5]; 0.516 in test [6]. Further, the composite z-score in test [7] was 1.09; in test [9] it was 0.8; in test [10] it was 0.28. Moreover, in test [8], the z-score is -0.0746 (inactive).
Regarding `C=CCOC(=O)[C@H]1[C@@H]2C(=O)O[C@@H](c3ccccc3)[C@@H](c3ccccc3)N2[C@@H](c2ccc(OCCOC(=O)[C@@H]3C[C@@H]4C(=O)N5CCC[C@H]5C(=O)N4[C@@H]3c3cccc(OCCO)c3)cc2)[C@]12C(=O)Nc1ccc(I)cc12`, the composite z-score was -0.34 in test [1]; 1.19 in [2]; -0.104 in test [3]; 0.397 in test [4]; 0.373 in [5]; 1.05 in test [6]. Besides, the results for the composite z-score in test [7], in [9] and in [10] were 1.31, 0.447 and -0.12, respectively. In addition, the z-score in test [8] is 0.984 (inactive).
On to `C=CCNC(=O)[C@H]1[C@@H]2C(=O)O[C@@H](c3ccccc3)[C@@H](c3ccccc3)N2[C@@H](c2ccc(O)cc2)[C@]12C(=O)Nc1ccc(C#CCCO)cc12`, for which the composite z-score in test [1] is -0.107; in test [2] it was -1.51; in test [3], -0.122; in test [4], -0.0819; in test [5] it was -0.697; in test [6], 1.01. The composite z-score in [7] was 0.732; in test [9], 0.33; in test [10], -0.0994. In addition, the z-score in test [8] was -3.71 (inactive).
As for `N#Cc1ccc(C(O)C2C=CC3C(=O)N(c4ccccc4)C(=O)C3N2Nc2ccccc2F)cc1` (stereo not given), the composite z-score is -0.367 in test [1]; 0.362 in [2]; 0.315 in test [3]; 0.936 in [4]; 1.37 in test [5]; 1.24 in [6]. For the same compound, the composite z-score in test [7] is -0.0077; in [9] it was 0.716; in [10] it was -0.0994. The z-score in [8] is 0.372 (inactive).
For the compound `O=C1OCCC=C[C@H]2OC34C=CCN(CCN5CCOCC5)C(=O)[C@H]3N(CCCCCO)C(=O)[C@@H]4C12` (stereo not given in full), the composite z-score in [1] is -0.391; in [2] it was 1.84; in test [3] it was -0.203; in test [4], 0.0681; in test [5], -0.419; in [6], 1.06. Moreover, the composite z-score was 1.42 in [7], -0.324 in [9] and -0.0994 in [10]. In addition, in test [8], the z-score is -0.521 (inactive).
In the case of `O=C(CS)NCCCCCNC(=O)[C@H]1C[C@H]2C(=O)NCC(=O)N2[C@H]1c1cccc(OCCO)c1`, the composite z-score in test [1] is 0.656; in [2], -0.498; in test [3], -0.0579; in [4], -0.461; in test [5], -1.2; in test [6] it was 1.33. In addition, the composite z-score in test [7] is 0.375; in [9], -0.793; in [10], -0.176. The z-score in test [8] is 3.3 (inactive).
Turning to `CCCCN1CC=CC23O[C@@H]4C=CCOC(=O)[C@@H]4[C@H]2C(=O)N(CCCCCCO)[C@@H]3C1=O` (stereo not given in full), the composite z-score in [1] is 1.22; in test [2], -0.64; in test [3] it was -0.141; in [4] it was -1.34; in [5], -1.86; in test [6], 1.01. For the same compound, the results for the composite z-score in test [7], in [9] and in test [10] were 1.3, -0.581 and -0.134, respectively. Besides, in [8], the z-score was -0.0048 (inactive).
`C=CC1c2cc(O)c(OC)cc2CCN1Cc1cccc(OC(F)(F)F)c1` (stereo not given): the composite z-score in test [1] is 0.335; in test [2], -0.145; in test [3], -0.103; in [4], -0.605; in test [5], -0.137; in [6], 1.59. The composite z-score in [7] was 1.1; in test [9] it was -0.108; in test [10] it was -0.268. Further, the z-score in [8] is 0.385 (inactive).
For `O=C1O[C@@H](c2ccccc2)[C@@H](c2ccccc2)N2[C@@H](c3ccccc3OCCO)[C@]3(C(=O)Nc4ccc(C#CC5(O)CCCCCC5)cc43)[C@@H](C(=O)N3CCN(c4ncccn4)CC3)[C@H]12`, the composite z-score in test [1] was -0.002; in [2], 0.432; in test [3] it was 0.0182; in test [4] it was 0.92; in [5] it was -0.116; in [6], 0.893. Besides, the figures for the composite z-score in test [7], in [9] and in test [10] were 1.2, -0.0815 and -0.137, respectively. In addition, the z-score in test [8] is -2.4 (inactive).
Consider `CC1CC/C=C\[C@H]2OC34C=CCN(c5ccc6ccccc6c5)C(=O)[C@H]3N(CCO)C(=O)[C@@H]4C2C(=O)O1` (stereo not given in full), for which the composite z-score was -0.17 in test [1]; 0.122 in [2]; -0.0996 in test [3]; 0.0867 in test [4]; -1.18 in test [5]; -0.378 in test [6]. Moreover, the composite z-score in [7] is 0.868; in test [9] it was -0.358; in test [10], 1.74. In test [8], the z-score was 0.571 (inactive).
For `COc1cc2c(cc1OC)CN(C(=O)[C@H]1[C@@H]3C(=O)O[C@@H](c4ccccc4)[C@@H](c4ccccc4)N3[C@@H](c3ccccc3OCCO)[C@]13C(=O)Nc1ccc(C#CCCO)cc13)CC2`, the composite z-score in test [1] was -0.39; in test [2] it was 0.282; in [3], 0.0094; in test [4], 0.339; in test [5], 0.775; in test [6], 1.27. Also, the values for the composite z-score in test [7], in [9] and in test [10] were 1.07, 0.369 and -0.0994, respectively. In addition, the z-score in test [8] is -2.07 (inactive).
For `CCN(CC)c1ccc(N2CC=CC34O[C@@H]5/C=C\CCC(C)OC(=O)C5[C@H]3C(=O)N(CCCCCO)[C@@H]4C2=O)cc1` (stereo not given in full), the composite z-score was -0.129 in [1]; -0.474 in test [2]; -0.103 in test [3]; -0.497 in test [4]; -1.45 in test [5]; -0.551 in [6]. Besides, the composite z-score was -0.506 in [7], -0.284 in test [9] and -0.37 in test [10]. Besides, the z-score in [8] is 0.376 (inactive).
Take `COc1cc(CO)cc(I)c1O[C@H]1C=C(C(=O)NCCO)C[C@@H](N(C(=O)c2cc3ccccc3oc2=O)C2CCCCCC2)[C@@H]1O`: the composite z-score in test [1] was -0.386; in [2], 0.419; in test [3], -0.0935; in test [4], 0.661; in test [5] it was 0.511; in [6], -0.19. The composite z-score in test [7] was -0.52; in [9] it was -0.0938; in test [10], 0.0646. The z-score in test [8] was -0.738 (inactive).
As for `O=C1N(CCS(=O)(=O)c2ccccc2)c2ccccc2[C@@H]2OC(c3ccc(OCCCO)cc3)=N[C@]12Cc1ccccc1`, the composite z-score in [1] was -0.0695; in [2] it was 0.437; in test [3], -0.165; in test [4], 0.307; in [5], 0.849; in [6] it was 1.38. The composite z-score in test [7] is 1.29; in test [9] it was 0.57; in test [10], -0.156. Besides, in test [8], the z-score was -4.02 (inactive).
